From PubChem BioAssay (NCATS)
Inconclusive results are not listed. A number with no mark means an inactive call. Calls of active or inactive are those of the source. Calls follow the shape of the dose curve; as a rule, active = well fitted inhibition curve with a large enough effect; inconclusive = small, poorly fitted or top-dose-only effect; inactive = flat fitted curve, though single readings scatter.

tested on: NIH3T3; test: Cytotoxic Profiling of Annotated Libraries Using Quantitative High-Throughput Screening (AID 1296008); conditions: Five cell lines viability, CellTiter-Glo ATP luminescence, 48-72 h; max response: hits give low values; also: nearly all actives have a fitted effect of over 60% in size
Outline: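 Compounds were pin-transferred onto cells and incubated 48 or 72 hr at 37 degree Celsius, 95% humidity. CellTiter-Glo was added, plates sat 10 min at room temperature, then ATP-coupled luminescence was imaged as the viability read-out.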
% is scaled to controls: 0 for no effect and ±100 for the full control effect.

Q: For `CC1(CO)CC2C(O)C(=O)C3(CO)CC3(C)C2C1` (centres undefined), which outcome is on record?
A: inactive

Q: How did the max response turn out when `O=C(COc1ccc(Cl)cc1)NC1CCC(NC(=O)COc2ccc(Cl)cc2)CC1` (centres undefined) was run?
A: -4.22%

Q: Which max response does the source give for `OC[C@H]1O[C@@H](OC(CCCCc2ccc(O)cc2)CCc2ccc(O)cc2)[C@H](O[C@@H]2OC[C@](O)(CO)[C@H]2O)[C@@H](O)[C@@H]1O` (some centres undefined) here?
A: 2.54%

Q: With `C=C1CCC[C@]2(C)C[C@]3(O)OC(=O)C(C)=C3C[C@@H]12` as the molecule, how does the outcome read?
A: inactive

Q: With `Nc1ncnc2c1ncn2[C@H]1CCCO1` as the molecule, how does the outcome read?
A: inactive

Q: How did the max response turn out when `CC1=C2[C@@H]([C@H](C)CC[C@H]2/C=C(\C)C(=O)O)[C@H](O)C1` was run?
A: 3.16%

Q: How did the outcome turn out when `CC1=CC(=O)CC(C)(C)C1CCC(C)OC1OC(COC(=O)c2cc(O)c(O)c(O)c2)C(O)C(O)C1O` (centres undefined) was run?
A: inactive

Q: How did the outcome turn out when `COC(=O)[C@H](CC1C=NC=N1)NCC12CC3CC(CC(C3)C1)C2` (some centres undefined) was run?
A: inactive

Q: How did the outcome turn out when `CC1(C)CCCC2(C)C3=C(C(=O)OC3O)C(O)CC12` (centres undefined) was run?
A: inactive

Q: How did the max response turn out when `CC(=O)O[C@@H]1C[C@@]23C[C@@]24CC[C@H](OC2OC[C@@H](O)[C@H](O)[C@H]2O)C(C)(C)[C@@H]4CC[C@H]3[C@]2(C)CC3OC4(C[C@@H](C)C3[C@@]12C)OCC1(C)OC14` (some centres undefined) was run?
A: 3.69%

Q: For `C=CC1C(O[C@@H]2O[C@H](CO)[C@@H](O)[C@H](O)[C@H]2O)OC=C(C(=O)OC)C1CC(=O)O` (some centres undefined), which max response is on record?
A: 3.11%

Q: How did the outcome turn out when `C#Cc1cnc2[nH]c(=O)n(C(CC)CC)c2n1` was run?
A: inactive

Q: For `CC(C)C(=O)O[C@@H]1[C@@H](O)[C@@H](O[C@H]2O[C@H](CO)[C@@H](O)[C@H](O)[C@H]2O)O[C@H](CO)[C@H]1O`, which max response is on record?
A: 1.16%

Q: Which max response does the source give for `COc1cc(C)c(C(=O)O[C@H]2[C@@H](O)[C@H](n3ccc(=O)[nH]c3=O)O[C@@H]2CO)c(OC)c1` here?
A: -2.57%

Q: For `C[C@@H]1O[C@@H](OC[C@H]2O[C@@H](OCC3CCC4CC3C4(C)C)[C@H](O)[C@@H](O)[C@@H]2O)[C@H](O)[C@H](O)[C@H]1O` (some centres undefined), which max response is on record?
A: -1.43%

Q: For `CC1=CC(=O)C[C@H]2[C@@H]1CC[C@@H](C)[C@]21CO[C@H](c2ccoc2)C1=O`, which max response is on record?
A: -2.85%

Q: Which max response does the source give for `CC(C)c1ccc(CC(=O)N2CCC[C@@H](c3cccc(OC(C)(C)C(=O)O)c3)C2)cc1` here?
A: -2.06%

Q: For `CC(=O)NC(CCC(=O)O)C(=O)NCCc1ccc(O)cc1` (centres undefined), which outcome is on record?
A: inactive

Q: How did the outcome turn out when `C=C[C@H]1[C@H](O[C@@H]2O[C@H](CO[C@@H]3OC[C@](O)(CO)[C@H]3O)[C@@H](O)[C@H](O)[C@H]2O)OC=C2C(=O)OCC[C@H]21` was run?
A: inactive

Q: `c1ccc(Nc2nc3c(s2)CCCc2[nH]ncc2-3)nc1` was tested. Which max response did it give?
A: 3.95%

Q: `COC(=O)C1C(CC(C)=O)C=CC(O)C12Oc1cc(C)cc(O)c1C2=O` (centres undefined) was tested. Which max response did it give?
A: 3.58%

Q: How did the outcome turn out when `COC(=O)C1=C[C@@H](O)[C@@H](O)[C@H](O[C@@H]2O[C@H](COC(=O)/C=C/c3ccccc3)[C@@H](O)[C@H](O)[C@H]2O)C1` was run?
A: inactive

Q: Which outcome does the source give for `C/C=C(\C)C(=O)O[C@@H](C)[C@H]1CC[C@]2(O)C3CCC4C[C@@H](OC5CC(OC)C(OC6CC(OC)C(OC7CC(OC)C(OC8OC(C)C(OC9OC(CO)C(O)C(O)C9O)C(OC)C8O)C(C)O7)C(C)O6)C(C)O5)CC[C@]4(C)C3[C@H](O)[C@@H](O)[C@]12C` (some centres undefined) here?
A: inactive

Q: With `C[C@@]12C[C@]3(O)O[C@H](O1)[C@]1(COC(=O)c4ccccc4)[C@H]3C[C@@]12O[C@@H]1O[C@H](COC(=O)c2ccccc2)[C@@H](O)[C@H](O)[C@H]1O` as the molecule, how does the max response read?
A: 1.22%

Q: `C/C=C(\C)C(=O)O[C@H]1[C@H](O)[C@]2(COC(C)=O)[C@H](O)C[C@]3(C)C(=CCC4[C@@]5(C)CC[C@H](O[C@@H]6O[C@H](C(=O)O)[C@@H](O[C@@H]7O[C@H](CO)[C@@H](O)[C@H](O)[C@H]7O)[C@H](O)[C@H]6O[C@@H]6O[C@H](CO)[C@@H](O)[C@H](O)[C@H]6O)[C@](C)(CO)C5CC[C@]43C)[C@@H]2CC1(C)C` (some centres undefined) was tested. Which max response did it give?
A: 2.26%

Q: Which max response does the source give for `CCC(CC)n1ccc2c(C(=O)NCc3c(C)cc(C)[nH]c3=O)cc(C#N)cc21` here?
A: -0.643%

Q: `COc1cc(O[C@@H]2O[C@H](CO)[C@@H](O)[C@H](O)[C@H]2O)c(CCC(=O)OC[C@H]2O[C@@H](Oc3cc(OC)c(C4OC(=O)C(C)(O)C4O)cc3CCC(=O)O)[C@H](O)[C@@H](O)[C@@H]2O)cc1C1OC(=O)C(C)(O)C1O` (some centres undefined) was tested. Which max response did it give?
A: -2.47%

Q: With `CC(=O)O[C@H]1C[C@@H]2[C@]3(CC[C@]4(C)[C@@H](C5(C)CCC(C(C)(C)O)O5)[C@@H](O)C[C@@]24C)C[C@@]32CC[C@H](O[C@@H]3OC[C@@H](O)[C@H](O)[C@H]3O)C(C)(C)[C@H]12` (some centres undefined) as the molecule, how does the max response read?
A: 1.48%

Q: For `CC1(C)CCC[C@@]2(C)[C@H]1[C@H](O)C=C1COC(=O)[C@@]12O`, which max response is on record?
A: 2.05%
